Results filed as inconclusive are left out. Activity calls are given as the source filed them. The call rests on the fitted dose curve; in most records, active means well fitted cell-killing curve with a large enough effect; inconclusive means small, poorly fitted or top-dose-only effect, or effect the other way; inactive means no such curve, though single readings can be large or run the other way.
Assays:
[1] = Quantitative High-Throughput drug screen in 47 multiple myeloma cell lines against the NCATS MIPE library collection: MM1R_ATCC cell viability assay (AID 1918981); further: nearly all actives have a fitted effect of over 35% in size
Outline: (§1)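 500 cells/well per myeloma line exposed to pinned MIPE 4.0 compounds for 48 h at 37 °C, 5% CO2. Viability read as ATP by CellTiter-Glo luminescence, normalised to DMSO-only (100%) and media-only (0%) wells.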

[2] = Quantitative High-Throughput drug screen in 47 multiple myeloma cell lines against the NCATS MIPE library collection: LP1_DSMZ cell viability assay (AID 1918982); further: nearly all actives have a fitted effect of over 35% in size
Outline: as §1

[3] = Quantitative High-Throughput drug screen in 47 multiple myeloma cell lines against the NCATS MIPE library collection: KMS28PE_JCRB cell viability assay (AID 1918983); further: nearly all actives have a fitted effect of over 35% in size
Outline: as §1

[4] = Quantitative High-Throughput drug screen in 47 multiple myeloma cell lines against the NCATS MIPE library collection: L363_DSMZ cell viability assay (AID 1918984); further: nearly all actives have a fitted effect of over 40% in size
Outline: as §1

[5] = Quantitative High-Throughput drug screen in 47 multiple myeloma cell lines against the NCATS MIPE library collection: OCIMY7_PLB cell viability assay (AID 1918987); details: OCI-MY7 myeloma viability, CellTiter-Glo ATP, 48 h; viability (% of DMSO): at 45.8 µM (top of the series); further: nearly all actives have a fitted effect of over 65% in size
Outline: as §1

[6] = Quantitative High-Throughput drug screen in 47 multiple myeloma cell lines against the NCATS MIPE library collection: OCIMY5_PLB cell viability assay (AID 1918988); further: nearly all actives have a fitted effect of over 65% in size
Outline: as §1

[7] = Quantitative High-Throughput drug screen in 47 multiple myeloma cell lines against the NCATS MIPE library collection: OPM1_PLB cell viability assay (AID 1918989); further: nearly all actives have a fitted effect of over 40% in size
Outline: as §1

[8] = Quantitative High-Throughput drug screen in 47 multiple myeloma cell lines against the NCATS MIPE library collection: SKMM1_PLB cell viability assay (AID 1919863); details: SKMM1 myeloma viability, CellTiter-Glo ATP, 48 h; viability: active compounds read low; further: nearly all actives have a fitted effect of over 35% in size
Outline: as §1

[9] = Quantitative High-Throughput drug screen in 47 multiple myeloma cell lines against the NCATS MIPE library collection: XG6_PLB cell viability assay (AID 1919865); further: nearly all actives have a fitted effect of over 40% in size
Outline: as §1

[10] = Quantitative High-Throughput drug screen in 47 multiple myeloma cell lines against the NCATS MIPE library collection: XG1_PLB cell viability assay (AID 1919866); further: nearly all actives have a fitted effect of over 35% in size
Outline: as §1

[11] = Quantitative High-Throughput drug screen in 47 multiple myeloma cell lines against the NCATS MIPE library collection: VP6_DJ cell viability assay (AID 1919867); further: nearly all actives have a fitted effect of over 40% in size
Outline: as §1

[12] = Quantitative High-Throughput drug screen in 47 multiple myeloma cell lines against the NCATS MIPE library collection: UTMC2_PLB cell viability assay (AID 1919868); details: CellTiter-Glo ATP luminescence, 48 h; viability (% of DMSO control): at 45.8 µM (top of the series); further: nearly all actives have a fitted effect of over 55% in size
Outline: as §1

[13] = Quantitative High-Throughput drug screen in 47 multiple myeloma cell lines against the NCATS MIPE library collection: PE2_PLB cell viability assay (AID 1919869); further: nearly all actives have a fitted effect of over 35% in size
Outline: as §1

[14] = Quantitative High-Throughput drug screen in 47 multiple myeloma cell lines against the NCATS MIPE library collection: OPM2_DSMZ cell viability assay (AID 1919872); further: nearly all actives have a fitted effect of over 30% in size
Outline: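 Steps: seed 500 cells per well; pin-transfer MIPE 4.0 library; incubate 48 h at 37C, 5% CO2, humidified; add CellTiter-Glo, 5 min room temperature; read luminescence.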

[15] = Quantitative High-Throughput drug screen in 47 multiple myeloma cell lines against the NCATS MIPE library collection: KMS11_JCRBsus cell viability assay (AID 1919873); further: nearly all actives have a fitted effect of over 50% in size
Outline: as §1

[16] = Quantitative High-Throughput drug screen in 47 multiple myeloma cell lines against the NCATS MIPE library collection: KMS28BM_JCRB cell viability assay (AID 1919874); further: nearly all actives have a fitted effect of over 35% in size
Outline: as §1

[17] = Quantitative High-Throughput drug screen in 47 multiple myeloma cell lines against the NCATS MIPE library collection: KMS34_JCRB cell viability assay (AID 1918985); further: nearly all actives have a fitted effect of over 40% in size
Outline: as §1

[18] = Quantitative High-Throughput drug screen in 47 multiple myeloma cell lines against the NCATS MIPE library collection: U266_ATCC cell viability assay (AID 1919864); further: nearly all actives have a fitted effect of over 35% in size
Outline: as §1

[19] = Quantitative High-Throughput drug screen in 47 multiple myeloma cell lines against the NCATS MIPE library collection: RPMI8226_ATCC cell viability assay (AID 1919871); further: nearly all actives have a fitted effect of over 30% in size
Outline: as §1

[20] = Quantitative High-Throughput drug screen in 47 multiple myeloma cell lines against the NCATS MIPE library collection: PCM6_Riken cell viability assay (AID 1919870); further: nearly all actives have a fitted effect of over 30% in size
Outline: as §1
Potency means the concentration at half of the fitted maximal effect.

COc1cc2ncnc(-n3nc(-c4ccccn4)nc3N)c2cc1OC
active: Potency [1] 18.7 µM | Potency [3] 11.8 µM | Potency [4] 0.662 µM | Potency [5] 1.66 µM | Potency [6] 5.26 µM | Potency [7] 11.8 µM | Potency [8] 0.662 µM | Potency [9] 1.05 µM | Potency [10] 5.9 µM | Potency [11] 6.62 µM | Potency [12] 3.32 µM | Potency [13] 3.72 µM
inactive: Potency [2] | Potency [14] | Potency [15] | Potency [16]

Clc1ccc(C(c2ccc(Cl)cc2)n2cc[n+](CC(OCc3ccc(Cl)cc3Cl)c3ccc(Cl)cc3Cl)c2)cc1 (configuration not stated)
active: Potency [1] 18.7 µM | Potency [2] 18.7 µM | Potency [3] 20.9 µM | Potency [4] 6.62 µM | Potency [17] 16.6 µM | Potency [6] 14.8 µM | Potency [7] 11.8 µM | Potency [8] 20.9 µM | Potency [18] 16.6 µM | Potency [9] 6.62 µM | Potency [10] 8.33 µM | Potency [11] 8.33 µM | Potency [12] 4.69 µM | Potency [13] 13.2 µM | Potency [19] 20.9 µM | Potency [14] 18.7 µM | Potency [15] 9.35 µM | Potency [16] 11.8 µM

COc1cc2ncnc(Nc3ccc(F)c(Cl)c3)c2cc1OCCCN1CCOCC1
active: Potency [1] 21.5 µM | Potency [2] 48.1 µM | Potency [3] 42.9 µM | Potency [4] 8.55 µM | Potency [17] 42.9 µM | Potency [5] 1.08 µM | Potency [6] 2.15 µM | Potency [7] 4.29 µM | Potency [8] 67.9 µM | Potency [18] 30.3 µM | Potency [9] 0.0762 µM | Potency [10] 3.03 µM | Potency [11] 6.79 µM | Potency [12] 17.1 µM | Potency [13] 13.6 µM | Potency [20] 6.05 µM | Potency [19] 42.9 µM | Potency [14] 54 µM | Potency [15] 21.5 µM

C=C1C(=O)[C@@]23C(CC[C@@H]1[C@H]2O)[C@@]12CO[C@]3(O)[C@@H](O)[C@@H]1C(C)(C)CC[C@@H]2O (some centres not stated)
active: Potency [1] 1.48 µM | Potency [2] 4.18 µM | Potency [3] 3.72 µM | Potency [17] 1.05 µM | Potency [6] 1.87 µM | Potency [7] 3.72 µM | Potency [8] 13.2 µM | Potency [18] 8.33 µM | Potency [9] 1.48 µM | Potency [10] 2.96 µM | Potency [11] 2.96 µM | Potency [12] 8.33 µM | Potency [13] 1.18 µM | Potency [19] 11.8 µM | Potency [14] 7.43 µM | Potency [15] 2.96 µM | Potency [16] 2.35 µM

O=C(NCc1ccccc1)c1csc(Nc2ccncn2)n1
active: Potency [1] 14.8 µM | Potency [2] 18.7 µM | Potency [3] 16.6 µM | Potency [4] 10.5 µM | Potency [17] 23.5 µM | Potency [7] 13.2 µM | Potency [8] 18.7 µM | Potency [18] 18.7 µM | Potency [9] 18.7 µM | Potency [10] 16.6 µM | Potency [11] 16.6 µM | Potency [12] 16.6 µM | Potency [13] 13.2 µM | Potency [19] 20.9 µM | Potency [15] 26.4 µM | Potency [16] 18.7 µM

CC(C(=O)O)c1ccc(-c2ccccc2)c(F)c1 (configuration not stated)
inactive: Potency [1] | Potency [2] | Potency [3] | Potency [17] | Potency [7] | viability [8] 102% | Potency [19] | Potency [14]
active: Potency [5] 14.8 µM | Potency [18] 20.9 µM | Potency [9] 20.9 µM | Potency [10] 9.35 µM | Potency [11] 13.2 µM | Potency [20] 14.8 µM | Potency [16] 14.8 µM

COC(=O)N[C@H](C(=O)N1CCC[C@@H]1c1ncc(-c2ccc(-c3ccc(-c4cnc([C@@H]5CCCN5C(=O)[C@@H](NC(=O)OC)C(C)C)[nH]4)cc3)cc2)[nH]1)C(C)C
inactive: Potency [12]
active: Potency [1] 26.4 µM | Potency [2] 18.7 µM | Potency [4] 29.6 µM | Potency [9] 26.4 µM | Potency [20] 26.4 µM | Potency [19] 20.9 µM | Potency [15] 26.4 µM | Potency [16] 20.9 µM

CN(C)c1cc(NC(=O)CNC(C)(C)C)c(O)c2c1C[C@@H]1C[C@H]3[C@H](N(C)C)C(=O)C(C(N)=O)=C(O)[C@@]3(O)C(=O)C1=C2O
active: Potency [1] 18.7 µM | Potency [12] 13.2 µM
inactive: Potency [2] | Potency [3] | Potency [6] | Potency [7] | Potency [18] | Potency [10] | Potency [13] | Potency [20] | Potency [19] | Potency [15] | Potency [16]

NC1CCC(Nc2nc(Nc3ccc(C(=O)N4CCCCC4)cc3)c3ncn(-c4cccc(F)c4)c3n2)CC1 (configuration not stated)
inactive: Potency [1] | Potency [2] | Potency [4] | Potency [7] | viability [8] 125% | Potency [18] | Potency [9] | Potency [10] | Potency [13] | Potency [19] | Potency [14] | Potency [15] | Potency [16]

NC[C@@H]1O[C@@H](O[C@H]2[C@@H](O)[C@H](O[C@@H]3[C@@H](O)[C@@H](N)C[C@H](N)[C@H]3O[C@H]3O[C@H](CN)[C@@H](O)[C@@H](O)[C@H]3N)O[C@H]2CO)[C@H](N)[C@@H](O)[C@@H]1O
inactive: Potency [1] | Potency [2] | Potency [4] | Potency [17] | Potency [6] | Potency [7] | Potency [18] | Potency [9] | Potency [10] | Potency [12] | Potency [13] | Potency [20] | Potency [19] | Potency [14] | Potency [15] | Potency [16]
